Results reported in PubChem BioAssay AID778 (Sanford-Burnham Center for Chemical Genomics, 2007).
Out of some 96,000 compounds screened, about 20,000 (21%) were called active. Not all results are given here. Unmarked numbers belong to inactive results.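 How the source made its calls: active means CYP2C19 inhibition above a set limit at 5 µM in the primary screen (cut at about 50% in these data); inactive means the rest.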

What follows are molecules tested against Cytochrome P450 2C19 (Homo sapiens) (UniProt P33261) (assay: blockers of cytochrome P450 2C19 activity – biochemical, luminescence, ADME assay, primary screen (AID 778;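 further: plate controls were negative control wells for no effect and 2.5 mM tranylcypromine positive control for full effect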)). Settings: CYP2C19 Supersomes, luciferin-H EGE luminescence, 30 min; at 5 µM; stronger effect = higher value.
Chain of Cytochrome P450 2C19 (Homo sapiens) (P33261 whole entry, looked up): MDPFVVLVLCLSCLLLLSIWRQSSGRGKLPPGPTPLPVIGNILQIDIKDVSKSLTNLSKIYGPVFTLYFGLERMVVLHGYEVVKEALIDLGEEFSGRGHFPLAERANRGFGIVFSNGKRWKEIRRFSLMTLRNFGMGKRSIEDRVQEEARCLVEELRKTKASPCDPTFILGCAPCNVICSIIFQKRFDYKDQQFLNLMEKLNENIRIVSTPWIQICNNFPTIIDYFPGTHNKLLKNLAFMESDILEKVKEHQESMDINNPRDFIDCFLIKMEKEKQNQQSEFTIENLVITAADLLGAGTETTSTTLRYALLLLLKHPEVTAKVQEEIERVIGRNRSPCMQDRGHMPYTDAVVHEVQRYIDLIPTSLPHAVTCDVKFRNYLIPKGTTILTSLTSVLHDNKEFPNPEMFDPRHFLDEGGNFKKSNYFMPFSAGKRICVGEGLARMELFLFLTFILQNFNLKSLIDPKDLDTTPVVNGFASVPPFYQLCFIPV

Row | Structure (SMILES) | inhibition
1 | COc1ccc(-n2c(SCC(=O)NCc3cccs3)nnc2-c2ccoc2C)cc1 | 75.8% (active)
2 | Cc1n[nH]c(=O)n1-c1ccc(Oc2ccccc2)cc1 | 18.5%
3 | C[N+](C)(C)CCNC(=O)c1c(O)c2c([nH]c1=O)CCCC2 | 7.7%
4 | Cc1cc(N(C)C)cc(C)[n+]1[O-] | -6.3%
5 | O=C(NCc1ccc(Cl)c(Cl)c1)c1cccnc1 | 62.7% (active)
6 | Cc1noc(COc2ccccc2OCC(O)CNC(C)(C)C)n1 (stereo not given) | -7.7%
7 | CC1Cc2ccccc2N1C(=O)c1cc2sccc2n1Cc1ccccc1 (stereo not given) | 25.4%
8 | Cc1ccnc(N2CCC(C(=O)NC3CCCCCC3)CC2)n1 | 94.4% (active)
9 | O=C(Nc1ccccc1-c1nnn(CC(=O)N2CCN(c3ccccc3)CC2)n1)c1cccs1 | 47.5%
10 | CSCCC(NC(=O)C1CCC(C)CC1)C(=O)NCc1ccco1 (stereo not given) | 8.2%
11 | COc1ccc2oc(=O)c(C(=O)O)cc2c1 | -14.5%
12 | COc1ccc(C(=O)Nc2ccccc2C(=O)N/N=C/c2ccc(O)c(OC)c2)cc1 | 87.2% (active)
13 | Nc1ccc(Oc2ccc(Cl)cc2)cc1 | 85.1% (active)
14 | CC1Cc2ccccc2N1CC(=O)Nc1ccc2c(c1)OC(F)(F)O2 (stereo not given) | 97.3% (active)
15 | CCOC(=O)c1c(NC(=O)c2cccs2)sc(C)c1C | -10.4%
16 | O=C(C(c1ccccc1)c1ccccc1)N1CCN(CC(O)COc2ccccc2)CC1 (stereo not given) | 41.9%
17 | Cc1cc(=O)oc2cc(OCC3CC(c4ccccc4Cl)=NO3)ccc12 (stereo not given) | 50.8% (active)
18 | Cc1ccc(C2NC(=S)NC3=C2N2CCC3CC2)cc1 (stereo not given) | -8.9%
19 | COc1ccc(CN2CCCCC2C)cc1OC (stereo not given) | 3%
20 | COc1ccc(OC)c(C(=O)CSc2nnc(-c3cccs3)o2)c1 | 54.9% (active)
21 | Cc1ccc(C)c(N2CCN(S(=O)(=O)c3ccc4c(c3)oc(=O)n4C)CC2)c1 | 4.3%
22 | COc1cc(C2C(C(=O)c3sc(C)nc3C)=C(O)C(=O)N2CCN(C)C)cc(OC)c1OC (stereo not given) | 76.7% (active)
23 | COc1ccc2[nH]c(=O)c(-c3noc(-c4ccc(F)cc4)n3)cc2c1 | -20.6%
24 | COc1ccc(OC)c(NC(=O)CCN2CCC(C)CC2)c1 | 89.8% (active)
25 | CCOc1ccccc1-n1c(SCC(=O)NCc2ccco2)nnc1-c1ccncc1 | 73% (active)

Row | Structure (SMILES) | inhibition
26 | CC1CN(c2nc(-c3ccccc3)nnc2-c2ccccc2)CC(C)O1 (stereo not given) | -3.1%
27 | CCCS(=O)(=O)N1CCCC(C(=O)N2CCN(c3ccccc3)CC2)C1 (stereo not given) | -4.5%
28 | Cc1cc(=O)n2nc(N3CCCC(C(=O)NCCC4=CCCCC4)C3)sc2n1 (stereo not given) | 35.1%
29 | NC(=O)c1c(NC(=O)CSc2nnc(-c3ccco3)n2N)sc2c1CCCC2 | 33.7%
30 | CCc1nnc(NC(=O)c2ccc(S(=O)(=O)NC3CCCCC3)cc2)s1 | 14.5%
31 | COc1cc(C(=S)N2CCOCC2)cc(OC)c1OC(=O)c1cc([N+](=O)[O-])cc([N+](=O)[O-])c1 | -1.3%
32 | Cc1cc(=O)oc(C)c1C(=O)N1CCCCC1 | 20.5%
33 | Cc1cccc2cc(C#N)c(N3CCCC3)nc12 | 1.4%
34 | COc1ccc(-n2ncc3c(N4CCCc5ccccc54)ncnc32)cc1 | 12.3%
35 | O=C(NNC(=O)c1cccnc1)Nc1ccccc1 | -10.3%
36 | Cc1cc(C(=O)OC(C)C(=O)Nc2cccc(S(=O)(=O)N3CCOCC3)c2)c(C)o1 (stereo not given) | 96.4% (active)
37 | CC(=O)c1cc2c(cc1NC(=O)CN1CCCCCC1)OCO2 | 15.4%
38 | COc1cccc(-c2nc3cc(C)ccc3o2)c1 | 42.7%
39 | Cc1nc(N2CCCC2C(=O)O)c2oc3ccccc3c2n1 (stereo not given) | 2.4%
40 | O=C(c1cc2c(s1)CCC2)N1CCN(c2ccccc2)CC1 | 48.8%
41 | CCOC(=O)N1CCN(C(=O)C2CCN(S(C)(=O)=O)CC2)CC1 | -15%
42 | Cc1ccc(-c2nc3ccccc3[nH]2)cc1N | 47%
43 | Cn1c(=NC(=O)c2ccco2)sc2cccc(F)c21 | 21.9%
44 | Cc1ccc(-n2c(=O)c(C#N)cc3c(=O)n4ccccc4nc32)cc1C | 6.5%
45 | CCCCn1c(=S)[nH]c2ncccc2c1=O | 10.8%
46 | CC1CCC2(CC1)NC(=O)N(CC(=O)c1cccn1C)C2=O (stereo not given) | 9.9%
47 | O=C(Nc1nccs1)c1cc(S(=O)(=O)N2CCOCC2)c(Cl)cc1Cl | 12.5%
48 | Cc1cc(NC(=O)c2cc(-c3cccs3)on2)nn1Cc1ccc(Cl)cc1 | 2%
49 | CCC1CCCCN1C(=O)Nc1cccc(NC(=O)N2CCCCC2CC)c1 (stereo not given) | -10.7%
50 | O=C(CNCCO)NC12CC3CC(CC(C3)C1)C2 | 0.8%

Row | Structure (SMILES) | inhibition
51 | Cc1cccc(NC(=O)CSC(N)=O)c1C | 17.7%
52 | CC(C)Oc1ccc(C(=O)NC(C)(C)CO)cc1 | 3.7%
53 | O=S(=O)(CCc1nc2ccccc2o1)c1ccc(Cl)cc1 | 30.1%
54 | O=C(Nc1nn(Cc2ccccc2F)cc1Br)c1cccs1 | 57.4% (active)
55 | CC(=O)Nc1ccc(N2CCOCC2)c(C(=O)Nc2cccc(C)c2)c1 | 53.3% (active)
56 | O=C(Nc1ccc(Cl)cc1)c1ccsn1 | 25.4%
57 | C/C(=N\NC(=O)c1nc(C)cc(C)n1)c1ccccc1 | -4%
58 | CCOC(=O)c1nn(-c2cccc(C)c2)cc1C(=O)c1ccccc1 | 75.3% (active)
59 | O=C(CSc1nnc(-c2c[nH]c3ccccc23)o1)c1ccccc1 | 16.6%
60 | Cc1cc(N2CCN(Cc3ccc4c(c3)OCO4)CC2)n2ncnc2n1 | 8.7%
61 | CCOc1ccc(Nc2oc(Cc3ccccc3)nc2C#N)cc1 | 30.6%
62 | CCc1nc(N2CCN(c3nc(C)cc(C)n3)CC2)c2oc3ccccc3c2n1 | 8.3%
63 | c1ccc(-n2nnnc2NC2CCCCCC2)cc1 | 33.5%
64 | O=C(NC1=NCCS1)[C@H](Cc1ccccc1)N1C(=O)c2ccccc2C1=O | 57.5% (active)
65 | CC(=O)N1CSCC1C(=O)O (stereo not given) | 2.2%
66 | CCCCCOC(=O)NCCOC(=O)Nc1ccc(C(=O)OCC)cc1 | 4.4%
67 | O=C(NCc1ccco1)c1nc(-c2ccccc2)n(-c2ccccc2)n1 | 25.6%
68 | O=C(CSc1nnc(Cc2ccccc2)n1-c1ccccc1)N1CCOCC1 | 8.2%
69 | CC(=O)c1c(N)n(C)c(=O)n(C)c1=O | 0.9%
70 | Cc1ccc(C(=O)NNC(=O)OC(C)(C)C)c(Cl)c1 | 14.6%
71 | CN(CC(=O)NC1CCCCC1)S(=O)(=O)c1cccc2cccnc12 | 57.6% (active)
72 | Cn1c(/C(C#N)=C2/CCCCCN2)nc2ccccc21 | 47.6%
73 | CCCCSc1nnc(-c2ccc(NC(=O)CC)cc2)n1C | 21.4%
74 | c1ccc(CCc2nc(-c3ccncc3)no2)cc1 | 97.5% (active)
75 | CCOC(=O)Cc1csc(NC(=O)C(C)(C)C)n1 | 15.4%

Row | Structure (SMILES) | inhibition
76 | CCC(=O)c1ccc(OCC(O)CN2CCN(c3cccc(C(F)(F)F)c3)CC2)cc1 (stereo not given) | 25.5%
77 | O=C(c1cn(-c2ccccc2)nc1-c1cccnc1)N1CCCCC1 | 40.6%
78 | O=C(CSc1nc2c(cnn2-c2ccc(F)cc2)c(=O)[nH]1)N1CCCCCC1 | 2.3%
79 | COc1cc(-c2nnc(Cn3cc(C(F)(F)F)ccc3=O)o2)cc(OC)c1OC | 8.6%
80 | O=c1c(F)cn(C2CCCO2)c(=O)n1Cc1ccccc1Cl (stereo not given) | 36.8%
81 | C=CCn1c(Oc2ccc(C(=O)OC)cc2)nc2c1c(=O)n(C)c(=O)n2C | 5.6%
82 | O=C(Nc1ncccn1)c1cccs1 | -3.9%
83 | CCn1c(COc2ccccc2)nnc1SCC(=O)Nc1ccc2c(c1)OCCO2 | 18.3%
84 | Cc1cccc(NC(=O)COc2ccccc2C)n1 | 32%
85 | O=C(NCc1cn2ccsc2n1)Nc1ccc(Cl)cc1 | 29.8%
86 | CCOc1ccc(CN(Cc2ccco2)C(c2cccs2)c2nnnn2C(C)(C)C)cc1 (stereo not given) | 47.8%
87 | O=C(O)c1cnn2c(C(F)(F)F)cc(-c3ccccc3)nc12 | 20.2%
88 | Nc1ccc(-c2nnc(-c3ccc(-c4ccccc4)cc3)o2)cc1 | 25.3%
89 | CCCc1nnc(NC(=O)CN2C(=O)c3ccccc3S2(=O)=O)s1 | -6.6%
90 | O=C(/C=C/c1ccco1)Nc1ccc(Oc2ccccc2)cc1 | 8.4%
91 | O=C(Cn1cncn1)N/N=C/c1c2ccccc2cc2ccccc12 | 80% (active)
92 | O=S(=O)(Nc1ccccc1N1CCOCC1)c1ccc(Cl)s1 | 50.4% (active)
93 | CCN(CC)CCN1C(=O)C(=O)/C(=C(/O)c2cnn(-c3ccccc3)c2C)C1c1cccs1 (stereo not given) | -2%
94 | CCOC(=O)/C(C#N)=C/c1ccc(OCC(=O)Nc2ccccc2)c(OC)c1 | 4.1%
95 | CCC(C)Sc1nc2c(c(=O)[nH]c(=O)n2C)n1CC(O)COc1cccc2ccccc12 (stereo not given) | 14.5%
96 | O=C(CSc1nnc2ccccn12)c1ccccc1 | 13.9%
97 | c1cc(-n2cnnn2)ccc1NC1=NCCC1 | -15.7%
98 | CN(C)/C=C(\C#N)C(=O)c1cccnc1Oc1cccc(F)c1 | 40.5%
99 | O=C(Nc1ccccc1N1CCCCC1)c1ccc2nccnc2c1 | 6.8%
100 | O=S(=O)(N/N=C\c1cccn1-c1ccccc1)c1ccc2ccccc2c1 | 49.7%
